# From PubChem BioAssay
# A number with no mark means an inactive call. For some of these results: Entries with a potency or affinity are not part of this list. Active and inactive are the calls of the source. Unless noted, how the calls were made is not given here.
# How the values were obtained:
# [1] = antimalarial activity against Dd2 strain (AID 2302;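 active means growth inhibition above 50% at the single 2 µM test dose, taken to imply half-maximal potency below 2 µM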;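 further: 0% = DMSO untreated growth and 100% = chloroquine plus artemisinin killed control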); conditions: P. falciparum Dd2 in RBCs, LDH growth readout, 72 h; at 2 µM; hits give high values
# [2] = human hepatoma cell viability loss – ATP luminescence, cytotoxicity control for P. falciparum antimalarial project, primary screen (AID 2303;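 active means inhibition above 50%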;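 further: 0% = DMSO wells and 100% = digitonin-killed cells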); conditions: HepG2 viability, 24-48 h, at 10 µM, hits give high values
# [3] = molecular target: L-lactate dehydrogenase (Plasmodium falciparum (isolate CDC / Honduras)) (UniProt Q27743); test: PfLDH activity inhibition – cell lysate, 3D7 strain, counter-screen for P. falciparum growth inhibition project (AID 2304);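 further: 0% = vehicle and 100% = reference inhibitor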; conditions: P. falciparum 3D7 crude extract, LDH APAD/NBT absorbance; at 2 µM; hits give high values
# L-lactate dehydrogenase (Plasmodium falciparum (isolate CDC / Honduras)), sequence (Q27743 whole entry, looked up): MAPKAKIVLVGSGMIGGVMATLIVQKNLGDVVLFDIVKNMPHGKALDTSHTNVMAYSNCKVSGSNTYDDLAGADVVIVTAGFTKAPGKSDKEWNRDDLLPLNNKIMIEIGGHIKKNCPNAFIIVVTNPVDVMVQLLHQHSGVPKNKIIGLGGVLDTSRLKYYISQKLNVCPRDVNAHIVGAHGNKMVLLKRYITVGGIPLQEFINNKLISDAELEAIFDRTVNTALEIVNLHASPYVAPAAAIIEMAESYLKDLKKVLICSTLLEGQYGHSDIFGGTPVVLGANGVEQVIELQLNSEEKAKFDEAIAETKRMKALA
# [4] = inhibition of 3D7 malaria parasite growth – strain 3D7 (AID 2306);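 further: 0% = DMSO wells and 100% = chloroquine plus artemisinin control wells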; conditions: P. falciparum 3D7 erythrocytic growth, LDH absorbance, 72 h; at 2 µM; hits give high values
# [5] = molecular target: Calcium-dependent protein kinase 1 (Plasmodium falciparum (isolate 3D7)) (UniProt P62344); test: PfCDPK1 kinase inhibitors, biochemical, TCAMS library (AID 1159585; cut-off not given, nearly all actives have IC50 up to about 0.98 µM;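 further: inhibitors leave more ATP so luminescence rises with inhibition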); conditions: recombinant PfCDPK1, Kinase-Glo ATP depletion luminescence
# Calcium-dependent protein kinase 1 (Plasmodium falciparum (isolate 3D7)), sequence (P62344 whole entry, looked up): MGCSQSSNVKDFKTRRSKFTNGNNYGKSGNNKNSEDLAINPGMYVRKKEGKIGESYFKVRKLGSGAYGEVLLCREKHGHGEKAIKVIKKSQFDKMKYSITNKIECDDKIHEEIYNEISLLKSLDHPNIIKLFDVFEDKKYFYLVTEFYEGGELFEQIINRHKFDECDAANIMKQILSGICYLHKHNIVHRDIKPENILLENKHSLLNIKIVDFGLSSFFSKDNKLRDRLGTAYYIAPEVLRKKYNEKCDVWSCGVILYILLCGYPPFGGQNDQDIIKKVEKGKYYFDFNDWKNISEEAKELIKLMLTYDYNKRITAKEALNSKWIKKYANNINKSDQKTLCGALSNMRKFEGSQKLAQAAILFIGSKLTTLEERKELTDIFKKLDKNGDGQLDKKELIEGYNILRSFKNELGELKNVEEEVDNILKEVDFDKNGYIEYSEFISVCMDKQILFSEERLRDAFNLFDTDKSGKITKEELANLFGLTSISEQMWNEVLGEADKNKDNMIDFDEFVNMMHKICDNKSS
# [6] = molecular target: Plasmodium falciparum protein kinase 6 (PK6, PF3D7_1337100) (UniProt Q8IDW1); test: PfPK6 kinase inhibitors, biochemical, TCAMS library (AID 1159586); conditions: recombinant PfPK6, Kinase-Glo ATP depletion luminescence
# Plasmodium falciparum protein kinase 6 (PK6, PF3D7_1337100), sequence (Q8IDW1 1-305): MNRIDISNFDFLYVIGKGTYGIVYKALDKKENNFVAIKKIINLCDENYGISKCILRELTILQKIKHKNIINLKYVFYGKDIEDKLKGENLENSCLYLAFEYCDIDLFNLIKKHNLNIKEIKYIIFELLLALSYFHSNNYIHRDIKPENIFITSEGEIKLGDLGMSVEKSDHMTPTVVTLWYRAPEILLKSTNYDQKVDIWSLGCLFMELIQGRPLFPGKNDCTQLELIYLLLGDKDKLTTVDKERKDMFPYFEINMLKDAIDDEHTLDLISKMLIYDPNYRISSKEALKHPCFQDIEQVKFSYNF
# [7] = molecular target: Protein kinase 7 (PK7), Plasmodium falciparum 3D7 (PF3D7_0213400) (UniProt Q7YTF7); test: inhibition of Plasmodium PK7 catalytic activity – biochemical, TCAMS antimalarial set, Kinase-Glo luminescence (AID 1159587); conditions: recombinant PfPK7, Kinase-Glo ATP depletion luminescence
# Protein kinase 7 (PK7), Plasmodium falciparum 3D7 (PF3D7_0213400), sequence (Q7YTF7 1-343): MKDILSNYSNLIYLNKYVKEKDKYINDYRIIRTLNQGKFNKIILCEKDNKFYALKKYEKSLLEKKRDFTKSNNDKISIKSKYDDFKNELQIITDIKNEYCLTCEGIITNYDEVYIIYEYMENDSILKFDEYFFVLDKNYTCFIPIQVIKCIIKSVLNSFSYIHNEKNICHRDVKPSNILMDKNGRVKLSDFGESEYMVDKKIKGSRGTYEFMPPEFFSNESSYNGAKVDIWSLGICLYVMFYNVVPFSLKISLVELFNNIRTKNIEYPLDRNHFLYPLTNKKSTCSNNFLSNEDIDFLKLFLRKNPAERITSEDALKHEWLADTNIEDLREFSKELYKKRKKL
# [8] = molecular target: Calcium-dependent protein kinase 4 (Plasmodium falciparum (isolate 3D7)) (UniProt Q8IBS5); test: PfCDPK4 kinase inhibitors, biochemical, TCAMS library (AID 1159588; cut-off not given, nearly all actives have IC50 up to about 0.91 µM); conditions: recombinant PfCDPK4, Kinase-Glo ATP depletion luminescence
# Calcium-dependent protein kinase 4 (Plasmodium falciparum (isolate 3D7)), sequence (Q8IBS5 whole entry, looked up): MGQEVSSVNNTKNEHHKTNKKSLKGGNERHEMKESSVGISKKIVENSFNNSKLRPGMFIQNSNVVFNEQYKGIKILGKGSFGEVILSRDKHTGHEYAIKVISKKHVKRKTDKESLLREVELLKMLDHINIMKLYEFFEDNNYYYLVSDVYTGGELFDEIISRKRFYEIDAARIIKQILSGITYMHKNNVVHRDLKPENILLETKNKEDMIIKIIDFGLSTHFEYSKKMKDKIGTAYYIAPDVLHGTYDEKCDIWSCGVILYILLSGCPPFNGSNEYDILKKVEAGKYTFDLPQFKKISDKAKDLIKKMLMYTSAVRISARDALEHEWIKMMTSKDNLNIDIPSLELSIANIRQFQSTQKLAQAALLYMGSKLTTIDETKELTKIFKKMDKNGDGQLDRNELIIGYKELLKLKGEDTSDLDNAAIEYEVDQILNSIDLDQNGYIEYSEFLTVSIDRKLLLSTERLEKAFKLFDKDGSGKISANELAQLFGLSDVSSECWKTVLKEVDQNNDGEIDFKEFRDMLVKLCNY
Compound,growth inhibition [1],inhibition [2],inhibition [3] [%],growth inhibition [4],outcome [5],outcome [6],outcome [7],outcome [8]
CCCSc1nc2c(c(=O)n1Cc1ccco1)C1(CCCCC1)Cc1ccccc1-2,95% (active),-1%,0,100% (active),inactive,inactive,inactive,inactive
Cc1ccccc1C1CCN(C2CCC(NC(=O)/C=C/c3ccc4c(c3)OC(F)(F)O4)CC2)CC1 (stereo not drawn),39%,75% (active),2,100% (active),inactive,inactive,inactive,inactive
CC(=O)Nc1cccc(-c2cn(-c3ccc(OCc4cccc(F)c4)c(Cl)c3)c3ncncc23)c1,66% (active),7%,-4,100% (active),inactive,inactive,inactive,inactive
CC(C)Cc1ccc(N2CCN(CCCCNC(=O)c3ccc(NC(=O)c4ccc(Cl)c(Cl)c4)cc3)CC2)cc1,25%,21%,0,94% (active),inactive,inactive,inactive,inactive
COCCCNc1nc2cc(OC)c(OC)cc2c2nc(-c3ccccc3)nn12,97% (active),6%,-6,95% (active),inactive,inactive,inactive,inactive
Fc1c(CNCC2CCN(CC3CCCCC3)CC2)cccc1C(F)(F)F,7%,35%,3,93% (active),inactive,inactive,inactive,inactive
CCOc1ccc2c(NN=Cc3cccc(OC)c3)cc(C)nc2c1,81% (active),38%,-5,97% (active),inactive,inactive,inactive,inactive
COc1cc(C(C)C)ccc1N1CCN(CCCCNC(=O)c2ccc(NC(=O)c3ccc(Cl)cc3)cc2)CC1,81% (active),25%,3,98% (active),inactive,inactive,inactive,inactive
CC(=O)NCCNc1nccc(N2CCc3ncnc(Nc4ccc(OCc5ccccn5)c(Cl)c4)c3C2)n1,99% (active),-12%,10,99% (active),inactive,inactive,inactive,inactive
Oc1c(Cl)cc(-c2ccccc2)cc1CNC1CCCCC1,95% (active),5%,-5,97% (active),inactive,inactive,inactive,inactive
Cc1ccc(CNC(=O)[C@H](CCCN)Nc2cc(C)nc(Nc3ccccc3)n2)cc1,-4%,-2%,2,90% (active),inactive,inactive,inactive,inactive
O=C(NC1CC1)c1ccc(N2CCCC(COc3ccccc3F)C2)nc1 (stereo not drawn),92% (active),8%,-2,87% (active),inactive,inactive,inactive,inactive
CN1CCCCC1CCc1cc(C(=O)Nc2ccc(-c3ccc(O)cc3)cc2)ccc1O (stereo not drawn),11%,6%,3,91% (active),inactive,inactive,inactive,inactive
O=C(NCc1ccc(F)cc1)Nc1ccc(-c2ccc(-c3nc4ccccc4[nH]3)cc2)cc1,98% (active),43%,4,101% (active),inactive,inactive,inactive,inactive
CC(C)CCN1CCC(Oc2ccc(NC(=O)c3ccco3)cc2Cl)CC1,93% (active),1%,3,95% (active),inactive,inactive,inactive,inactive
COc1ccc(-c2ccccc2OCCCNc2nc(NCCc3ccc(O)cc3)nc(N3CCNCC3)n2)cc1,3%,36%,-1,99% (active),inactive,inactive,inactive,inactive
CC(C)(C)c1ccc2nc(-c3ccc(/C=C/C(=O)NC4CCN(Cc5ccccc5)CC4)cc3)[nH]c2c1,96% (active),45%,-2,101% (active),inactive,inactive,inactive,inactive
O=C(N[C@@H](CC1CCCCC1)C(=O)NC1CCCc2ccccc21)c1ccc(O)c(-c2cccc([N+](=O)[O-])c2)c1 (stereo partly drawn),98% (active),-12%,1,99% (active),inactive,inactive,inactive,inactive
c1cc(-c2ccc(CNCCc3ccncc3)cc2)cc(-c2nc3ccccc3[nH]2)c1,99% (active),41%,-8,101% (active),inactive,inactive,inactive,inactive
CC(C)(C)OC(=O)c1c(NC(=O)/C=C/c2ccc(O)c(O)c2)sc2c1CCCC2,77% (active),4%,2,97% (active),inactive,inactive,inactive,inactive
CCOC(=O)c1[nH]c(-c2cccnc2)nc1NC(=S)NCc1ccccc1,100% (active),10%,1,101% (active),inactive,inactive,inactive,inactive

Compound,growth inhibition [1],inhibition [2],inhibition [3] [%],growth inhibition [4],outcome [5],outcome [6],outcome [7],outcome [8]
Cc1cccc2[nH]c(-c3cccc(-c4cccc(NC(=O)c5cncn5C)c4)c3)nc12,91% (active),-1%,0,103% (active),inactive,inactive,inactive,inactive
CC(Nc1nncc(-c2cccc(F)c2)n1)c1ccc(F)cc1 (stereo not drawn),89% (active),4%,0,95% (active),inactive,inactive,inactive,inactive
CN1CCCc2ccc(NC(=O)C=Cc3ccc(-c4ccc(F)cc4F)o3)cc2C1,20%,8%,-5,98% (active),inactive,inactive,inactive,inactive
Fc1ccc2[nH]c3c(NCCN4CCCCC4)ncnc3c2c1,44%,24%,0,99% (active),inactive,inactive,inactive,inactive
COc1ccc2cc(-c3nc(-c4c(Cl)cccc4Cl)[nH]c3-c3ccnc(NCCCN4CCN(C)CC4)c3)ccc2c1,80% (active),10%,-5,98% (active),inactive,inactive,inactive,inactive
Cc1cccc(Cl)c1S(=O)(=O)Nc1cccc(CCN2CCC(N3CCCCC3)CC2)c1,18%,34%,2,91% (active),inactive,inactive,inactive,inactive
Clc1cccc(C=NNc2nc(Nc3ccccc3)nc(Nc3ccccc3)n2)c1,15%,-5%,-4,92% (active),inactive,inactive,inactive,inactive
CCc1cn(CCS(C)(=O)=O)c2ccc(C(=O)N[C@@H](Cc3ccccc3)[C@H](O)CNC(C)(C)CCCC(C)C)cc12,96% (active),16%,-7,87% (active),inactive,inactive,inactive,inactive
CC(c1cccc(S(=O)(=O)NCc2cccc(C(F)(F)F)c2)c1)N1CCC(N2CCCCC2)CC1 (stereo not drawn),35%,37%,2,99% (active),inactive,inactive,inactive,inactive
CN(CCCNC(=S)NC12CC3CC(CC(C3)C1)C2)CCCNc1ccnc2cc(Cl)ccc12,98% (active),73% (active),8,100% (active),inactive,inactive,inactive,inactive
CN1CCC(COc2ccc(CN3CCC(NC(=O)c4cccc(Cl)c4)CC3)cc2)CC1,13%,16%,-2,94% (active),inactive,inactive,inactive,inactive
COc1cccc(CNC(=O)c2cccc(-c3ccc(CN4CCC(N5CCCC5)CC4)cc3)n2)c1,76% (active),16%,1,101% (active),inactive,inactive,inactive,inactive
COc1cc(C=CC(=O)N2CCC3(CC2)CC(=O)c2ccccc2O3)cc(OC)c1OC,66% (active),7%,-1,88% (active),inactive,inactive,inactive,inactive
CCN(CC)CCNc1ccnc2[nH]c3ccc([N+](=O)[O-])cc3c12,76% (active),6%,-4,100% (active),inactive,inactive,inactive,inactive
COc1cccc(NC(=O)N2CCOC(CCN3CCC4(CCc5ccccc54)CC3)(c3ccc(Cl)c(Cl)c3)C2)c1 (stereo not drawn),72% (active),97% (active),5,94% (active),inactive,inactive,inactive,inactive
COc1ccc(C2CC(=O)C3=C(C2)NC(C)=C(C(=O)OC(C)C)C3c2cccc(O)c2)cc1OC (stereo not drawn),85% (active),-2%,-4,100% (active),inactive,inactive,inactive,inactive
CCCc1cc(Cc2cnc(N)nc2N)cc2c1OC(C)C2C (stereo not drawn),0%,32%,-3,98% (active),inactive,inactive,inactive,inactive
O=C(N[C@@H](CC1CCCCC1)C(=O)NCCN1CCCC1)c1ccc(O)c(-c2cccc(C(F)(F)F)c2)c1,55% (active),-11%,-4,99% (active),inactive,inactive,inactive,inactive
CC(O)C1CCCCN1C(=O)c1cccc(-c2ccc(-c3nc4ccccc4[nH]3)s2)c1 (stereo not drawn),23%,24%,-1,100% (active),inactive,inactive,inactive,inactive
c1ccc(Oc2ccc(Nc3ccnc4c(-c5ccccn5)cccc34)cc2)cc1,58% (active),31%,-8,100% (active),inactive,inactive,inactive,inactive
